Screening results as filed in PubChem.
A selection: hits, their analogues and other compounds. The true share with any hit is near 19%.
Cycloheximide cs: Cycloheximide Counterscreen for Small Molecule Inhibitors of Shiga Toxin; cell reporter, cycloheximide protein synthesis inhibition counterscreen; max response, %; hit rate 12% among 300,000; AID 2314, 2010; in the data active = max response mostly above about 13%, no sharp cut-off; inactive = mostly below about 14%; also: read at 38.3 µM for the half of the compounds with a filed dose; 0% is about no effect
Pf growth 96h: Primary qHTS for delayed death inhibitors of the malarial parasite plastid, 96 hour incubation | hit rate 6.9% among 320,000 | P. falciparum luciferase reporter growth, 96 h | Potency, µM (doses to about 28.7 µM), without a hit: at the top dose activity change, negative = inhibition, actives largely listed as inhibitors; also: potency is read from the fitted curve at half-maximal effect; % is scaled to controls: 0 for no effect and ±100 for the full control effect
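Two-generation exposure (96 h) targets delayed-death phenotype. Reporter parasites carrying integrated firefly luciferase, in red cells at 2% hematocrit and 0.05% parasitemia final, kept at 37 C, 5% CO2; luminescence loss indicates inhibition.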
Pf growth 48h: Primary qHTS for delayed death inhibitors of the malarial parasite plastid, 48 hour incubation | P. falciparum luciferase growth in erythrocytes, 48 h | Potency, µM (highest dose often 28.7 µM), inactives show top-dose activity change, negative = inhibition, hits mostly inhibitors | hit rate 5.9% among 310,000; also: potency is read from the fitted curve at half-maximal effect; % is scaled to controls: 0 for no effect and ±100 for the full control effect
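In quantitative HTS format, infected erythrocytes bearing luciferase-reporter parasites were treated for a single generation at 37 C. Luminescence after adding detection reagent served as the growth measure.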
Shiga inhibitor: A qHTS for Small Molecule Inhibitors of Shiga Toxin; Vero cells, Shiga toxin protein synthesis inhibition reporter; inhibition, % at 38.7 µM; hit rate 9.2% among 290,000; in the data active = inhibition mostly above about 28%, no sharp cut-off; inactive = mostly below about 43%; also: 0% is about no effect
Lassa entry inh: qHTS for Inhibitors of binding or entry into cells for Lassa Virus; Lassa virus pseudotype entry inhibition, cell reporter; hit rate 1.2% among 300,000; Potency, µM (highest dose often 37.9 µM), for the others: top-dose activity change, negative = inhibition, hits mostly inhibitors; AID 540256, 2011; calls by dose curve; tested in HEK293 cells; also: potency is read from the fitted curve at half-maximal effect; % is scaled to controls: 0 for no effect and ±100 for the full control effect; nearly all actives have a fitted effect of over 50% in size
MARV entry inh: qHTS for inhibitors of binding or entry into cells for Marburg Virus | hit rate 1.8% among 300,000 | Potency, µM (highest dose often 37.8 µM), for inactives: at the top dose activity change, negative = inhibition, actives largely listed as inhibitors | Marburg virus pseudotyped entry inhibition, cell reporter; calls by dose curve; tested in HEK293 cells; also: potency is read from the fitted curve at half-maximal effect; % is scaled to controls: 0 for no effect and ±100 for the full control effect
Active calls of the source: *; i = inactive; ? = inconclusive; · = no result given; + = active, no number; [ ] = remark or other dose. Unless noted, calls follow the shape of the dose curve; as a rule, active = well fitted inhibition curve with a large enough effect; inconclusive = small, poorly fitted or top-dose-only effect, or another doubt; inactive = no such curve, though single readings can be large or run the other way.

SMILES	Cycloheximide cs	Pf growth 96h	Pf growth 48h	Shiga inhibitor	Lassa entry inh	MARV entry inh
Cn1nc(C(=O)N2CCN(c3ccccc3)CC2)c2c1-c1ccccc1SC2	·	·	·	·	-20%[46.1 µM]	?
CN(C(=O)c1ccc2c(c1)N(Cc1ccc(F)cc1)C(=O)c1ccccc1S2(=O)=O)C1CCCCC1	·	·	·	·	3%[46.1 µM]	-31%[46.1 µM]
Cc1oc2c(CN3CCCCC3C)c(O)ccc2c(=O)c1-c1ccc(Br)cc1 (configuration not stated)	-2	13µM*	13µM*	13	·	·
Cc1ccnc(NC(=O)c2cccc3ccccc23)c1	49*	65%	47%	77*	-16%[46.1 µM]	?
c1ccc(-n2ncc3c(NCCN4CCCCC4)ncnc32)cc1	52*	393%	122%	66*	16%	10%
O=C(Nc1cc(S(=O)(=O)N2CCOCC2)ccc1N1CCCCC1)c1ccc(Cl)cc1	·	8.3µM*	13µM*	·	·	·
Cc1ccc(NC(=O)c2cc(-c3ccc(F)cc3)on2)cc1C	20*	?	22%	35	·	·
O=C(COc1ccc(C(=O)c2ccc(F)cc2)cc1)NCc1ccc(F)cc1	8	?	20%	5	?	-24%
O=C(CSCc1ccccc1Br)Nc1ccccc1	27*	?	-16%	18	·	·
CCNC(=S)NNC(=O)CCn1c2ccccc2c2ccccc21	2	?	?	19	?	0%[46.1 µM]
CSC(=S)N/N=C(\C)c1ccccc1	28*	?	?	50*	·	·
CCOc1ccc2nc(NC(=O)c3ccc(S(=O)(=O)N4CCOCC4)cc3)sc2c1	-1	31%	-16%	-10	3%	9%
O=C(c1cc(-c2cccs2)on1)N1CCCc2ccccc21	39*	17%	2%	73*	·	·
Cc1ccccc1-n1c(C)cc(/C=C2/C(=N)N3C(c4ccccc4)=CSC3=NC2=O)c1C	8	?	-3%	17	1%	2%
O=C(CNCCO)N1CCc2ccccc21	1	7%	-3%	16	-1%	10%
Cc1cccc(NC(=O)c2cc3cc([N+](=O)[O-])ccc3s2)n1	19*	162%	118%	56	·	·
O=C1N=C(N2CCCCC2)S/C1=C\c1cn[nH]c1-c1ccccc1	11	?	7%	21	5%	17%
O=C(O)c1ccc(-c2ccccc2C(F)(F)F)s1	9	·	·	i	·	·
O=C(COC(=O)COc1ccc(Br)cc1)NCc1ccc2c(c1)OCO2	·	·	·	·	-1%[46.1 µM]	6%[46.1 µM]
CS(=O)(=O)N1CCN(c2ccc(NC(=O)c3ccc([N+](=O)[O-])o3)cc2)CC1	30*	?	83%	53*	7%	4%
COc1ccccc1Nc1nc(-c2sc(NC(=O)C(C)(C)C)nc2C)cs1	2	12µM*	?	14	·	·
Cc1occc1C(=O)NC1CCCCCCC1	40*	61%	77%	60*	?	?
CCN1CCN(c2cc(C)c3cc(NC(=O)CCC(=O)N4CCN(c5ccccc5OC)CC4)ccc3n2)CC1	17*	88%	?	4	13%[46.1 µM]	?
O=C(CN1CCC(n2nnc3cc(C(F)(F)F)ccc32)CC1)Nc1ccc2c(c1)CCC2	-6	?	·	-6	?	-7%
CCOC(=O)c1c(/N=C/C2=C(O)CCCC2=O)sc(C)c1C	-3	8%	16%	-5	-5%	2%
SMILES	Cycloheximide cs	Pf growth 96h	Pf growth 48h	Shiga inhibitor	Lassa entry inh	MARV entry inh
O=C(Nc1cc(S(=O)(=O)N2CCCCC2)ccc1N1CCOCC1)c1cc(=O)[nH]c2ccccc12	-2	8.3µM*	?	-2	·	·
c1ccc2c(-c3cncc4ccccc34)cncc2c1	·	·	·	·	?	13µM*
Clc1ccc(OCc2nc(-c3ccncc3)no2)cc1	31*	10µM*	·	36	11%	27%
N=C1N(/N=C/c2ccccc2)C(=Nc2ccccc2)C(=S)N1c1ccccc1	42*	84%	?	+	6%	-12%
C#CCCC(=O)c1ccccc1/C=[N+](\[O-])c1ccccc1	·	?	1.2µM*	·	·	·
O=C(O)c1cc([N+](=O)[O-])cc([N+](=O)[O-])c1N1CCN(c2cccc(C(F)(F)F)c2)CC1	10	26%	15%	4	·	·
O=S(=O)(c1ccc(Br)cc1)N1CCOC12CCCCC2	-1	-14%	?	-15	10%	-3%[46.1 µM]
CN(C(=O)CSc1nc(O)cc(=O)n1C1CCCC1)c1ccccc1	-1	1.7µM*	?	-4	10%	-18%[46.1 µM]
CCOC(=O)Nc1ccc(Oc2ccccc2)cc1	36*	?	14%	121*	4%	26%
COc1cc(/C=C2\SC(=S)N(NC(=O)c3ccccc3OC)C2=O)ccc1O	17*	24%	-3%	26	0%	16%[46.1 µM]
Cc1ccc(C)c(C(=O)Nc2cc(C)nn2-c2nc(C)cc(C)n2)c1	-6	?	13µM*	17	?	?
Cn1cc(Br)c(C(=O)Nc2sc3c(c2C(N)=O)CCC3)n1	30*	·	31%	52*	?	6%
Cc1cc(Cl)ccc1NC(=O)CCS(=O)(=O)c1cc2c(cc1C)NC(=O)CO2	·	·	·	·	18%[46.1 µM]	·
COc1ccc(OC)c(-c2cc(C(=O)N3CCCc4ccccc43)no2)c1	10	?	?	4	-20%	-23%
O=C(NCc1ccccc1)c1cc2ccccc2oc1=O	50*	-29%	28%	44*	·	·
CC(=O)N(CCCN(C)C)Cc1ccccn1	7	14%	0%	-2	18%[46.1 µM]	2%[46.1 µM]
CCOc1ncccc1C(=O)OCC(=O)c1cc(C)n(Cc2ccco2)c1C	27*	73%	·	67*	?	?
O=C(COC(=O)c1cc(=O)c2ccccc2o1)Nc1cc(Cl)ccc1Cl	·	-2%	0%	·	1%	5%
COc1ccc(OC)c2[nH]c(=O)c(CCNC(=O)c3cc4ccccc4o3)cc12	1	5.2µM*	8.3µM*	-8	·	·
Cc1cccc(NC(=O)C2CCN(c3nc(C)cc(C)n3)CC2)c1	-1	-14%	0%	-3	3%	-4%
COc1cccc(C2=NOC(C(=O)NC(C)C)C2)c1 (configuration not stated)	-3	·	?	25	18%[14.3 µM]	14%
O=C(NCCN1CCCC1=O)C1CCC(=O)N(CCc2cccc(F)c2)C1 (configuration not stated)	-3	13µM*	24%	10	14%	-28%
COc1ccccc1C(=O)OCc1nc(N)nc(Nc2ccccc2C)n1	36*	60%	47%	43	?	?
COc1ccc(N2CCCC2)c(NC(=O)c2ccc([N+](=O)[O-])o2)c1	-1	?	?	-3	-9%	-17%[46.1 µM]
CCN(CC)S(=O)(=O)c1ccc2c(c1)c(=O)c(C(=O)NCc1ccc3c(c1)OCO3)cn2C	-4	-5%	-10%	-18	4%	13%
